# From PubChem BioAssay
# An excerpt weighted towards active compounds, which were near 14% of everything screened.
# USP10 inh: human USP10 deubiquitinase inhibition | inhibition, % at 20 µM | AID 1645856 | Q14694 | 1.1% of 47,000 active | purified USP10, Ub-rhodamine fluorescence, 60 min
# USP17 inh: blocks human USP17 ubiquitin-rhodamine cleavage; purified USP17, Ub-rhodamine cleavage fluorescence, 3 h; inhibition, % at 50 µM; A8MUK1; 6.5% of 47,000 active
# USP30 inh: inhibitors of human USP30 deubiquitinase; Q70CQ3; purified USP30, Ub-rhodamine cleavage fluorescence; inhibition, % at 25 µM; 5.3% of 47,000 active
# USP8 block: inhibitors of human USP8 deubiquitinase | P40818 | purified USP8, Ub-rhodamine cleavage fluorescence, 30 min | inhibition, % at 20 µM | 4.2% of 47,000 active | AID 1645853
# Target sequence (P40818 whole entry, looked up): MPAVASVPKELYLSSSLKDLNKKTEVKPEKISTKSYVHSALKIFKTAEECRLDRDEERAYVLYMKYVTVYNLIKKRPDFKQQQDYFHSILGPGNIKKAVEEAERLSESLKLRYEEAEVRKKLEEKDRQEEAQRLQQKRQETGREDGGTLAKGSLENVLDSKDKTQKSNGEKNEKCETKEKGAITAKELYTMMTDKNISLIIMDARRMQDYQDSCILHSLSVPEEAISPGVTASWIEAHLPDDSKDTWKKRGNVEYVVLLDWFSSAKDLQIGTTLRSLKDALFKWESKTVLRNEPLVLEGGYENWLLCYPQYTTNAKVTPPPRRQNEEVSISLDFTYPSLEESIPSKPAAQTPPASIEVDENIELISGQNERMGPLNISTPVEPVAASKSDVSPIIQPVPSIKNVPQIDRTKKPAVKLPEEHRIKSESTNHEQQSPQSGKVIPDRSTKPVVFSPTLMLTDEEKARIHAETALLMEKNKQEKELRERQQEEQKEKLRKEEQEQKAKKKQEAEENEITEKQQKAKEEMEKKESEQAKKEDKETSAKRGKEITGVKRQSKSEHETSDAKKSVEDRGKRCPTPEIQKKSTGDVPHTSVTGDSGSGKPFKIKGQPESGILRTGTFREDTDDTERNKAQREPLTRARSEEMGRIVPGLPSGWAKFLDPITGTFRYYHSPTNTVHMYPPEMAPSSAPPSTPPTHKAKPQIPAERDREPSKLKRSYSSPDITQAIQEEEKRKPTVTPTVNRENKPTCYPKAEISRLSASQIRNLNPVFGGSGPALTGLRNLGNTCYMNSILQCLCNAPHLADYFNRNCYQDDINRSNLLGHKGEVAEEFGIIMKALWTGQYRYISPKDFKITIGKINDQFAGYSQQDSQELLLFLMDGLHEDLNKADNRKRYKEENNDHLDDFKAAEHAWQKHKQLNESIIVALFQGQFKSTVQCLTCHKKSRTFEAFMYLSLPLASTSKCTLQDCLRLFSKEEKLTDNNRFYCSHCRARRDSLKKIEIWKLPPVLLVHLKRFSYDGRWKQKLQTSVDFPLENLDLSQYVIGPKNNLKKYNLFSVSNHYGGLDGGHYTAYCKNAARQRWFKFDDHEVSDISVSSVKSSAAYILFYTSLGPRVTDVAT
# USP28 inh: human USP28 deubiquitinase inhibition; inhibition, % at 25 µM; Q96RU2; 3% of 47,000 active; AID 1645857; purified USP28, Ub-rhodamine cleavage fluorescence, 30 min
# Numbers stand for hits; - = inactive; . = not tested or not shown. No stated cut-off is given here; in the data, active means inhibition above about 30%; inactive means the rest.
SMILES,USP10 inh,USP17 inh,USP30 inh,USP8 block,USP28 inh
COCCCNc1ncc(-c2cc(C)no2)c(-c2ccco2)n1,-,-,-,-,-
COc1cccc(N2Cc3ccccc3OCC2=O)c1,-,-,-,-,-
CC(=O)c1sc(NC(=O)/C=C/c2ccccc2)nc1-c1ccccc1,-,74,-,-,-
CCOC(=O)c1ccc(N(C(=O)Cn2nnc3ccccc32)C(C(=O)NC(C)(C)C)c2cc(OC)c(OC)c(OC)c2)cc1 (centres undefined),-,30,-,-,-
Cc1ccc(NC(=O)c2cc(-c3ccccn3)nc3c(Cl)cccc23)nc1,-,-,-,63,-
O=C1CN(C(=O)c2ccc(N3CCC(Cc4ccccc4)CC3)nn2)CCN1,-,-,-,-,-
O=C(COc1cc([N+](=O)[O-])cc2cccnc12)NCCC1=CCCCC1,-,85.5,37.0,97.6,-
Cc1cccc(NS(=O)(=O)c2ccc3[nH]c(=O)cc(C(=O)O)c3c2)c1,-,-,-,-,-
O=C1C[C@@H]2O[C@H](CNC(=O)[C@@H]3CN(CCN3C(=O)C3CCOCC3)C(=O)[C@@H]3C[C@@H](CN3Cc3ccc(C(F)(F)F)cc3)N1)[C@@H](O)[C@H]2O,-,-,-,-,-
CCCCOc1ccc(/C=C2\CCn3c2nc2cc(C(=O)O)ccc2c3=O)cc1,-,-,-,-,-
Fc1ccc(Cn2ccc(-c3cnc(-c4ccccc4)s3)n2)cc1,-,-,-,-,62
CC(=O)COc1ccc2c(c1C)OC(C)(C)CC2=O,-,-,-,-,-
COc1ccc2cc3c(nc2c1)OC(=O)N(Cc1ccccc1)C3,-,-,38.7,31.6,-
COc1ccc(CC(=O)NCc2ccc3c(c2)cc(C)n3C)cc1OC,-,-,-,-,-
COc1ccc2[nH]c(=O)c(CN(c3ccc(C)cc3C)S(=O)(=O)c3ccccc3)cc2c1,-,-,-,-,-
O=C(Nc1nnc(-c2ccccc2)o1)C1CCN(C(=O)/C=C/c2ccccc2)CC1,-,-,-,-,-
Cc1ccn(-c2ccc(NC(=O)C3CCCCC3)cc2)n1,-,57,-,-,-
Cc1c(C#N)c2ccccc2n1CC(=O)NC1CCCCCC1,-,-,-,-,-
O=C(Nc1ccc(F)cc1F)N1CCCN(c2nc(-c3ccccc3)ns2)CC1,-,-,-,-,-
Cc1ccnc(Nc2nc(C)c(C(=O)NC3CCCC3)s2)c1,-,31,-,-,-
Clc1ccc(CN=C(Nc2ccccc2)NC2CC2)c(Cl)c1,-,-,31,-,-
Cc1c(-c2nc(-c3ccccc3Cl)no2)nnn1-c1cccc(F)c1,38.1,35.9,62.2,-,-
O=C(Nc1cccc(F)c1)N1CCc2ccccc2C1,-,-,-,-,-
COc1ccccc1N/C=C/c1onc(-c2c(F)cccc2Cl)c1C#N,-,.,-,-,-
O=C(NCc1cccc(F)c1)c1ccc2c(c1)NC(=O)C1CCCN21 (centres undefined),-,48,-,67,-
SMILES,USP10 inh,USP17 inh,USP30 inh,USP8 block,USP28 inh
Cc1cccc(OCC(=O)Nc2cccn3nc(C)nc23)c1,-,-,-,-,-
Cn1nc(-c2nc(-c3ccccc3)no2)c2c1CCN(C(=O)C1CCCC1)C2,-,64,-,-,-
COc1ccccc1-c1noc2ncnc(N(Cc3ccco3)CC3CCCO3)c12 (centres undefined),-,-,36,-,-
COc1ccc(CCNC(=O)CCn2c(=O)c3ccccc3n(Cc3ccc(F)cc3)c2=O)cc1OC,-,46,43,-,31
COc1ccc(Cl)cc1NC(=O)Cn1c(=O)cc(C)c2c(C)nn(-c3ccccc3)c21,-,56,-,-,-
Cc1ccccc1-n1nc2c(c1NC(=O)c1ccc(F)c(F)c1)CS(=O)(=O)C2,-,-,-,-,-
Cc1ccc(-c2nc(CNC(=O)C(C)Oc3ccccc3F)cs2)cc1 (centres undefined),-,-,46,-,-
O=C(Cn1cnc2c(sc3ccccc32)c1=O)Nc1ccc(F)c(F)c1,-,-,-,-,-
O=C(NCc1ccc(F)cc1F)c1c(O)c2cnn(-c3ccc(F)cc3)c2[nH]c1=O,-,-,-,-,-
O=C1NC(c2cn[nH]c2-c2ccc(Cl)cc2)Nc2ccccc21 (centres undefined),-,-,-,-,-
COc1ccc(-c2noc(C3CCCN3C(=O)Nc3cccc(C)c3)n2)cc1 (centres undefined),-,-,-,-,-
CCN1CCN(c2ncc3c(=O)n(CCc4ccccc4)ccc3n2)CC1,-,-,39,-,-
CN(Cc1ccccc1)S(=O)(=O)c1ccc(NC(=O)c2ccc(Cl)cc2)cc1,-,-,31.1,-,-
COc1ccccc1NC(=O)c1c(O)c2cccnc2n(-c2ccccc2)c1=O,-,-,-,33.0,-
CC(=O)N1c2ccc(S(=O)(=O)N3CCCC3)cc2CC1C (centres undefined),-,-,-,-,-
CC(=O)Nc1ccc(NC(=O)C(C)Nc2ccc(Oc3ccccc3)cc2)cc1 (centres undefined),-,-,-,61,-
Cc1cc(C)cc(-n2c(-c3ccccc3)cn3c4c(=O)n(C)c(=O)n(C)c4nc23)c1,-,-,-,-,-
O=C(Nc1ccc2c(c1)nc1n2CCCCC1)C1c2ccccc2Oc2ccccc21,-,48,-,-,-
Cc1ccc(CNC(=O)c2cc(-c3ccccc3)nn2-c2ccccc2)cc1,-,-,34,-,-
Cc1cc(C)c2cc3c(nc2c1)OC(=O)N(Cc1ccco1)C3,-,55.5,-,-,39.6
COc1cccc(Cn2cc(S(=O)(=O)N3CCCC3)ccc2=O)c1,-,-,-,-,-
COc1cccc(Cn2cnc3c(NS(=O)(=O)c4ccc(Cl)cc4)c(C)c(C)cc32)c1,-,-,-,49,-
Cc1cc2nc3[nH]c(=O)[nH]c(=O)c3nc2cc1C,-,-,-,-,-
CO/C=C(/C(=O)OC)[C@@H](C)[C@@H](/C=C/c1ccccc1)OC,-,-,-,-,-
CC1=C(C)C(c2c(-c3ccc(C)cc3)[nH]c3ccccc23)N(C(C)(C)C)C1=O (centres undefined),40.6,94.1,-,90.2,-
SMILES,USP10 inh,USP17 inh,USP30 inh,USP8 block,USP28 inh
CC(C)(C)C(=O)N1CCC(Cc2cnc(-c3ccn[nH]3)cn2)CC1,-,-,-,-,-
COc1cc(OC)cc(C(=O)NCCS(=O)(=O)N2CCN(c3ncccn3)CC2)c1,-,.,-,-,-
CC(C(=O)Nc1ccc(F)c(F)c1)N(c1ccc(Oc2ccccc2)cc1)S(C)(=O)=O (centres undefined),-,-,-,-,-
Cc1cc(C)c2c(CC(=O)Nc3nnc(C)s3)coc2c1,-,-,-,-,-
CC(=O)[C@H]1c2c(c(O)c3c(O)cccc3c2-c2c3c(c(O)c4c(O)cccc24)C(=O)C[C@](C)(O)[C@H]3C(C)=O)C(=O)C[C@]1(C)O,-,78,-,64,-
CNc1cccc(C2CN(C(=O)c3cccc4c3OCCO4)CCO2)n1 (centres undefined),-,-,-,-,-
